# Reference: ChEMBL document CHEMBL1961873, “Compounds: GSK PKIS; Assays: Nanosyn kinase panel” (2012)
# What was measured:
# [1] = molecular target: CDK3/Cyclin E (Homo sapiens) (UniProt P24864+Q00526); details: at 1 µM;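 also: each figure is a mean percent inhibition of the CDK3/cyclin E complex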
# [2] = molecular target: Cyclin-dependent kinase 4 (Homo sapiens) (UniProt P11802); details: at 0.1 µM
# [3] = molecular target: Cyclin-dependent kinase 4 (Homo sapiens) (UniProt P11802); details: at 1 µM
# [4] = molecular target: Cyclin-dependent kinase 5 (Homo sapiens) (UniProt Q00535); details: at 0.1 µM
# [5] = molecular target: Cyclin-dependent kinase 5 (Homo sapiens) (UniProt Q00535); details: at 1 µM
# [6] = molecular target: Cyclin-dependent kinase 6 (Homo sapiens) (UniProt Q00534); details: at 0.1 µM
# [7] = molecular target: Cyclin-dependent kinase 6 (Homo sapiens) (UniProt Q00534); details: at 1 µM
# [8] = molecular target: Dual specificity protein kinase CLK2 (Homo sapiens) (UniProt P49760); details: at 0.1 µM
# [9] = molecular target: Dual specificity protein kinase CLK2 (Homo sapiens) (UniProt P49760); details: at 1 µM
# [10] = molecular target: Dual specificity protein kinase CLK3 (Homo sapiens) (UniProt P49761); details: at 0.1 µM
# [11] = molecular target: Dual specificity protein kinase CLK3 (Homo sapiens) (UniProt P49761); details: at 1 µM
# [12] = molecular target: Dual specificity tyrosine-phosphorylation-regulated kinase 1A (Homo sapiens) (UniProt Q13627); details: at 0.1 µM
# [13] = molecular target: Dual specificity tyrosine-phosphorylation-regulated kinase 1A (Homo sapiens) (UniProt Q13627); details: at 1 µM
# [14] = molecular target: Dual specificity tyrosine-phosphorylation-regulated kinase 1B (Homo sapiens) (UniProt Q9Y463); details: at 0.1 µM
# [15] = molecular target: Dual specificity tyrosine-phosphorylation-regulated kinase 1B (Homo sapiens) (UniProt Q9Y463); details: at 1 µM
# [16] = molecular target: T1, Dual specificity tyrosine-phosphorylation-regulated kinase 2 (Homo sapiens) (UniProt Q92630); details: at 0.1 µM
# T1 sequence (whole entry): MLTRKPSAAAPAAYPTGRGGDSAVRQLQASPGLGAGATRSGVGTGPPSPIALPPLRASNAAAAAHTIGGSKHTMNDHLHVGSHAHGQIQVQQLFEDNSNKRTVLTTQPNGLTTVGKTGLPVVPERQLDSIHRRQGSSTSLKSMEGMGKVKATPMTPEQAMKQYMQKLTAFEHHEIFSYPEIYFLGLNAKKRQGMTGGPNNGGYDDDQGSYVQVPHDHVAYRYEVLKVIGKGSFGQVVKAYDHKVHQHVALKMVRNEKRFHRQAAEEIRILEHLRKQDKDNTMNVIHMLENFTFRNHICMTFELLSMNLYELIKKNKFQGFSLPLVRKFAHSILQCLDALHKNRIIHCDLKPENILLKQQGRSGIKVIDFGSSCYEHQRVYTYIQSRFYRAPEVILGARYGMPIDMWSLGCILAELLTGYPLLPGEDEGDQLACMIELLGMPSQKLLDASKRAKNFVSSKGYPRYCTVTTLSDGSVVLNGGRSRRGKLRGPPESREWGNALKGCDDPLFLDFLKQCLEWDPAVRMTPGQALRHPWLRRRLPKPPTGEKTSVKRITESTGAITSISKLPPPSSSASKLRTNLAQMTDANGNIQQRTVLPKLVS
# [17] = molecular target: T1, Dual specificity tyrosine-phosphorylation-regulated kinase 2 (Homo sapiens); details: at 1 µM
# [18] = molecular target: Glycogen synthase kinase-3 alpha (Homo sapiens) (UniProt P49840); details: at 0.1 µM
# [19] = molecular target: Glycogen synthase kinase-3 alpha (Homo sapiens) (UniProt P49840); details: at 1 µM
# [20] = molecular target: Glycogen synthase kinase-3 beta (Homo sapiens) (UniProt P49841); details: at 0.1 µM;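 also: values are mean percent inhibition of GSK3B activity, from the GSK Published Kinase Inhibitor Set (PKIS) screening dataset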
# Chain of Glycogen synthase kinase-3 beta (Homo sapiens) (P49841 whole entry, looked up): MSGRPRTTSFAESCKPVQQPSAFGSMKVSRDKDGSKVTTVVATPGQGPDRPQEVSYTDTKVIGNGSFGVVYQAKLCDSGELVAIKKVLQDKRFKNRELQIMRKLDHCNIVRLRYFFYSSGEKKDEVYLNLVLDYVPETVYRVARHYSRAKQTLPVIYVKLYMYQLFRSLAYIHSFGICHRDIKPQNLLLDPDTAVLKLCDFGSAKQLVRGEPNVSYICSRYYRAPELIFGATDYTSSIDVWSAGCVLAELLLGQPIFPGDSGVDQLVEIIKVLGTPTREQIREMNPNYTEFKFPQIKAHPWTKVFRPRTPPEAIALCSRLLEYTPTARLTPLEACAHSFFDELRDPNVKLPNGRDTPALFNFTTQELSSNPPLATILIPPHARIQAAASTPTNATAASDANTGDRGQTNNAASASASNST
# Chain of Cyclin-dependent kinase 6 (Homo sapiens) (Q00534 whole entry): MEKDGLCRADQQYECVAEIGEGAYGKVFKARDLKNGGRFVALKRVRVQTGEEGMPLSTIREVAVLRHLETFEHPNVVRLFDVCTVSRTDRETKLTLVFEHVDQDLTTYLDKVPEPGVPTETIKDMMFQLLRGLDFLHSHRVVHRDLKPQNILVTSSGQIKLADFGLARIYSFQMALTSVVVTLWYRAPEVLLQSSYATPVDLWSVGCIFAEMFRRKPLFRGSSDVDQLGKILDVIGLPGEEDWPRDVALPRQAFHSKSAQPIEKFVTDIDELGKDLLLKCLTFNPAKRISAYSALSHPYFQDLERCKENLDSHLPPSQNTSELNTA
# Chain of Dual specificity tyrosine-phosphorylation-regulated kinase 1B (Homo sapiens) (Q9Y463 whole entry, looked up): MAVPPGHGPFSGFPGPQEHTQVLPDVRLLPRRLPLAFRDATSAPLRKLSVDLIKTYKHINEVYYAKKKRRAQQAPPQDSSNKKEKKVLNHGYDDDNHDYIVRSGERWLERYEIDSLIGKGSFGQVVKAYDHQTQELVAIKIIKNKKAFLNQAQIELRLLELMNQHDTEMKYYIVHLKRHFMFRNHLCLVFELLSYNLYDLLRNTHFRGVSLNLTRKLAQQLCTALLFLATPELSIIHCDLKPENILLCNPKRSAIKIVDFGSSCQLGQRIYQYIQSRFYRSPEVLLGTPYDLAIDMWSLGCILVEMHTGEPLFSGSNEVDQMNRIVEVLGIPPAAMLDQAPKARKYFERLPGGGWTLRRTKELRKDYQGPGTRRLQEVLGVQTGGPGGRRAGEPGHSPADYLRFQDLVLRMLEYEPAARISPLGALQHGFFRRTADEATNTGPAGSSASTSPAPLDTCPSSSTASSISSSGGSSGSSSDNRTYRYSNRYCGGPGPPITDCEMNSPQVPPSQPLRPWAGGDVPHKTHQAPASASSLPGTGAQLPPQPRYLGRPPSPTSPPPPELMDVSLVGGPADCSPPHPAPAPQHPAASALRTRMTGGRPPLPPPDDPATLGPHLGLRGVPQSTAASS
# Chain of Cyclin-dependent kinase 4 (Homo sapiens) (P11802 whole entry): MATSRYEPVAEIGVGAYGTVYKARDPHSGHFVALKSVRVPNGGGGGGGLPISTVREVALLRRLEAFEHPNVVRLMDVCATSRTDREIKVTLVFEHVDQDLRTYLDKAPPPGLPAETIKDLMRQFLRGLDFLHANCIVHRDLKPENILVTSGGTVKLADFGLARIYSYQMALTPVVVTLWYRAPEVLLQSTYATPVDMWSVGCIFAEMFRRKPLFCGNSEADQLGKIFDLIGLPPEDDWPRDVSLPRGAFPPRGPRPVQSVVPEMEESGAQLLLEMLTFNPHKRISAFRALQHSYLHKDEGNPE
# Chain of Glycogen synthase kinase-3 alpha (Homo sapiens) (P49840 2-483 limits assumed): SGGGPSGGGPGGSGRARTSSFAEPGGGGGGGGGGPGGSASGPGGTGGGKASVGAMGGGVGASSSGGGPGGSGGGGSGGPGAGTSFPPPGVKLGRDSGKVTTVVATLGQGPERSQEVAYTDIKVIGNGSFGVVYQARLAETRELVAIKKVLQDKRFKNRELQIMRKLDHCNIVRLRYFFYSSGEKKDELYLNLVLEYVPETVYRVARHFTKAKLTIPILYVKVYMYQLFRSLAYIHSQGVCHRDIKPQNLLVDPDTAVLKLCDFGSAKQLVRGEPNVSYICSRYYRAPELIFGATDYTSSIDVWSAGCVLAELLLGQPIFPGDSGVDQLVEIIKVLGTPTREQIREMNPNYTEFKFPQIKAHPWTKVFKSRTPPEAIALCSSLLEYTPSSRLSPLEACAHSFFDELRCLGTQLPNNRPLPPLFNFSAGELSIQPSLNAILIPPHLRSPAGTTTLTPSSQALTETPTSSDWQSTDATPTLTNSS
# Chain of CDK3/Cyclin E (Homo sapiens) (P24864 whole entry, looked up): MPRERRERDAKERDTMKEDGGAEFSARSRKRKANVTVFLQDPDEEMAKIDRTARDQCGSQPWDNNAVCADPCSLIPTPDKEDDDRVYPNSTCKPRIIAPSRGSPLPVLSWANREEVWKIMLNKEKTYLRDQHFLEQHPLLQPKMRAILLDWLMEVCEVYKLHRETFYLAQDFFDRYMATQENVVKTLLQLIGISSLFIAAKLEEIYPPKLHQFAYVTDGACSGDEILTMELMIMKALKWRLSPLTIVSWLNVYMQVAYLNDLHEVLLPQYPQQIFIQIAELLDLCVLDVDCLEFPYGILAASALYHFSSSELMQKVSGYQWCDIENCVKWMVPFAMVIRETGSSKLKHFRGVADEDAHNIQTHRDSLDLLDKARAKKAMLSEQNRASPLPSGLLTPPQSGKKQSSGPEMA
# Chain of CDK3/Cyclin E (Homo sapiens) (Q00526 whole entry, looked up): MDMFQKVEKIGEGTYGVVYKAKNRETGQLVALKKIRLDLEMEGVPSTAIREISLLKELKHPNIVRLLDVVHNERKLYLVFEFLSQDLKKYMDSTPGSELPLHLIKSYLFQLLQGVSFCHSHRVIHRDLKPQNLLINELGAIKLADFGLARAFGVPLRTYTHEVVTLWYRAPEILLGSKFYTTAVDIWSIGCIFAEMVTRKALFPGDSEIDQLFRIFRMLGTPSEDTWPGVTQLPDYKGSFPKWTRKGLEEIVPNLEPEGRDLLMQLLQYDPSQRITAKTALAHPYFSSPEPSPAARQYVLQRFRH
# Chain of Dual specificity protein kinase CLK3 (Homo sapiens) (P49761 whole entry, looked up): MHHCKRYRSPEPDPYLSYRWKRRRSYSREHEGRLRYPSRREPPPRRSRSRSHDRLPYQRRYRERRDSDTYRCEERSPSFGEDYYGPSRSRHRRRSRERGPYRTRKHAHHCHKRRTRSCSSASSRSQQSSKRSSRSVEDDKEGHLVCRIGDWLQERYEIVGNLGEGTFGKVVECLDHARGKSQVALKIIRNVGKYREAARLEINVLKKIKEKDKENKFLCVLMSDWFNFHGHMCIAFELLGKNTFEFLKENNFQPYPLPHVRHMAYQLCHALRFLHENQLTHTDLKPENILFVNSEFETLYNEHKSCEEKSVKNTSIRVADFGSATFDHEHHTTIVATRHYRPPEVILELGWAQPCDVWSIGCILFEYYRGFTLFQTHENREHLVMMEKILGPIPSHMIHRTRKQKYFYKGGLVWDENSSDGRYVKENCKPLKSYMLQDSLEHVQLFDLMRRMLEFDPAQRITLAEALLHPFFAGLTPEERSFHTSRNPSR
# Chain of Cyclin-dependent kinase 5 (Homo sapiens) (Q00535 whole entry, looked up): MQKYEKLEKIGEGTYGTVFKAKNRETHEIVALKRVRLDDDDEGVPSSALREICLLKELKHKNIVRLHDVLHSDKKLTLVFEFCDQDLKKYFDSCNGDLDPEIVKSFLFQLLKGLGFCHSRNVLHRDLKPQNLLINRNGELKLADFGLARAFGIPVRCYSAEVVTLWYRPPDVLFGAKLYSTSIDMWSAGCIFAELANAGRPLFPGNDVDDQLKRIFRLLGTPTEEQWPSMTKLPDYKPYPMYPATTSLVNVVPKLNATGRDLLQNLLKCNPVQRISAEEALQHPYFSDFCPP
# Chain of Dual specificity protein kinase CLK2 (Homo sapiens) (P49760 whole entry, looked up): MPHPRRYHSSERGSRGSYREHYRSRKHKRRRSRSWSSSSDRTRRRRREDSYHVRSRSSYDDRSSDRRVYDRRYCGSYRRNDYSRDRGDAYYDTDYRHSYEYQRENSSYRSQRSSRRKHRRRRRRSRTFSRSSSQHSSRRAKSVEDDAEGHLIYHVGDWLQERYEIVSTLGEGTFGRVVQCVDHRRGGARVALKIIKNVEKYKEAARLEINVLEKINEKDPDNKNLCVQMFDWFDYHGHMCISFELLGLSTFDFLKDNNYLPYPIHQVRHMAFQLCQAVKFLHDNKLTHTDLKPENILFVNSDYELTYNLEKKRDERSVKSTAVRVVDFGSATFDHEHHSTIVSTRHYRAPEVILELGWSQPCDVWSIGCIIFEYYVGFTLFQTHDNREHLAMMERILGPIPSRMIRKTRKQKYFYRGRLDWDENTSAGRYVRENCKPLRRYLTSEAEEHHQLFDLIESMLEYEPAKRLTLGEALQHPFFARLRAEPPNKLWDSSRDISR
SMILES,inhibition [1] [%],inhibition [2] [%],inhibition [3] [%],inhibition [4] [%],inhibition [5] [%],inhibition [6] [%],inhibition [7] [%],inhibition [8] [%],inhibition [9] [%],inhibition [10] [%],inhibition [11] [%],inhibition [12] [%],inhibition [13] [%],inhibition [14] [%],inhibition [15] [%],inhibition [16] [%],inhibition [17] [%],inhibition [18] [%],inhibition [19] [%],inhibition [20] [%]
NS(=O)(=O)c1ccc(N/N=C2\C(=O)Nc3ccc(C(=O)NCCc4c[nH]cn4)cc32)cc1,81.3,14.4,56.4,48.3,84.4,14.9,55.9,46.5,91.9,4.48,24.2,6.64,30.6,5.35,31.5,6.85,33.4,50.7,86.8,51
COc1cc2c(cc1Nc1nc(N3CCc4ccccc43)c3cc[nH]c3n1)N(C(=O)CN(C)C)CC2,1.66,2.1,3.3,0.44,0.4,0.95,1.09,7.85,44.4,0.14,2.24,0.78,3.98,0.64,2.3,2.22,2.02,0.35,1.16,0.15
CC1=C(C(=O)Nc2ccc3[nH]ncc3c2)C(c2ccc3ccccc3c2)CC(=O)N1 (centres undefined),2.9,2.41,2.46,1.12,3.42,3.45,4.44,1.34,2.42,2.41,4.72,3.4,5.32,2.6,3.67,0.96,1.61,2.64,5.8,2.72
CCn1c(-c2nonc2N)nc2c(N3CCCC3)nccc21,-0.6,15.6,4.7,1.73,4.5,-2.76,2.52,-0.76,-0.67,1,1.31,3.13,8.89,2.51,6.95,-1.18,-1.63,1.82,4.77,2
CCCN1CCC(Oc2cc(Nc3nc(Nc4cccc(F)c4C(N)=O)c4cc[nH]c4n3)c(OC)cc2Cl)CC1,1.54,0.37,3.08,0.2,0.45,0.9,2.04,9.9,49.3,0.11,1.7,2.64,25.9,3.49,27.1,-0.2,0.67,3.45,9.53,3.22
O=C1NC(=O)C(c2ccccc2Cl)=C1Nc1cccc(O)c1,19.4,7.12,25.4,4.62,26.6,7.16,28.7,4.29,36.9,2.2,21.8,8.06,38.5,2.78,15.2,3.09,2.96,,,
Nc1ncnc2occ(-c3ccc(NC(=O)Nc4cc(C(F)(F)F)cc(C(F)(F)F)c4)cc3)c12,7.22,1.55,2.23,0.25,1.52,-0.28,3.73,0.31,2.87,0.61,1.36,0.09,2.4,0.19,1.76,1.71,2.18,1.22,5.65,1.08
COc1cc(C)c(NC(=O)CN(C)C)cc1Nc1nc(Nc2cccc(F)c2C(N)=O)c2cc[nH]c2n1,0.15,0.8,1.16,-0.59,-1.89,-0.3,3.87,45.4,88.8,1.76,13.2,1.71,20,1.59,14.8,2.4,5.3,-0.24,1.07,-1.22
CN(C)c1cc2c(Nc3ccc4nc(Cc5ccccc5)[nH]c4c3)ncnc2cn1,-2.11,3.33,3.46,1.02,1.2,1.12,3.91,2.08,1.7,2.14,3,4.46,6.18,1.66,2.67,3.79,5.25,2.41,4.97,1.6
COc1cccc(-n2ncc3c(N/N=C/c4cccc(F)c4)ncnc32)c1,5.59,0.03,22.1,3.4,34.2,-5.64,17.1,2.25,1.15,-2.19,-0.14,2.01,25.9,-1.44,14.9,4.29,16.8,54.5,75.2,44.7
Cn1cc(C=C2C(=O)Nc3cccnc32)c2ccccc21,3.36,4.89,11,5.57,7.28,1.04,8.56,3.28,13.7,0.62,-1.26,2.68,10.6,0.78,4.49,2.52,4.08,4.33,12.2,3.54
CS(=O)(=O)CCNCc1nc(-c2ccc3ncnc(Nc4ccc(F)c(Cl)c4)c3c2)cs1,-2.13,0.51,0.73,0.12,0.38,6.34,-1.47,0.29,2.89,-0.05,0.43,0.63,1.24,0.27,1.63,0.37,2.12,1.3,3.03,1.2
COc1cc(C=NNc2ncnc3c2cnn3-c2ccccc2)ccc1O,12.7,3.09,18.6,4,24.5,4.2,21.7,3.39,9.02,,9.46,4.3,28.8,1.97,11,5.08,23.7,47.7,79.2,41.6
Cc1nn(C)c2cc(N(C)c3ccnc(Nc4cccc(S(N)(=O)=O)c4)n3)ccc12,-0.68,1.72,4.46,0.41,2.78,,-0.34,0.73,0.86,1.2,3.34,0.4,0.86,-1.86,-1.3,2.83,2.82,1.79,3.95,0.37
Cc1ccc(C(=O)NC2CCCCC2)cc1-c1ccc(C(=O)NCC2CC2)cc1,0.7,2.37,2.51,1.19,1.18,3.79,0.76,2.01,2.19,0.94,1.19,0.7,-0.59,0.96,0.46,1.77,1.81,1.78,1.84,1.78
Nc1nc(-c2ccc3c(c2)C(=Cc2cc(Br)c(O)c(Br)c2)C(=O)N3)cs1,-0.65,-0.86,2.39,1.35,2.98,-5,-0.79,1.02,2.39,0.15,2.88,1.71,4.89,1.38,3.44,-2.46,-0.96,0.62,4.94,0.83
CC(=O)Nc1cccc(C#Cc2cncnc2Nc2ccc(OCc3cccc(F)c3)c(Cl)c2)n1,-0.89,-1.95,-1.42,0.24,1.19,-1.85,,0.62,0.84,-0.78,-0.85,-0.63,-0.35,1.51,2.18,-0.79,-0.95,0.36,1.39,1.37
CCN1CCC(CC(=O)Nc2n[nH]c3nc(-c4cccs4)c(Br)cc23)CC1,9.52,5.84,37,0.96,2.52,30.9,70.8,-1.44,2.75,0.48,4.44,4.33,20.6,4.83,22.3,-0.64,14,46.6,78.3,26.6
Cc1ccc(NC(=O)c2ccnc(N3CCCC3)c2)cc1-c1ccc(C(=O)NCC2CC2)cc1,-0.38,0.83,4.63,2.54,3.21,-7.97,-0.52,3.05,1.8,-1.85,-1.68,0.13,4,-2.86,-0.97,2.77,3.11,1.33,5.65,0.07
Nc1nc(-c2ccccn2)c(-c2ccc3ncccc3n2)s1,0.5,3.41,4.48,1.28,2.86,6.73,7.75,-0.01,0.69,2.95,4.76,7.05,18.3,3.14,8.56,2.04,4.58,3.86,12.8,3.76
COc1cc2ncn(-c3cc(OCc4ccccc4C(F)(F)F)c(C(N)=O)s3)c2cc1OC,-0.14,-1.16,1.16,-3.58,-1.09,-3.21,-1.7,1.94,6.82,-2.62,-2.17,-1.02,2.2,-4.5,-2.84,1.73,3.25,0.16,4.9,-0.65
